# Laboratory results reported in PubChem BioAssay (NCATS).
# Results filed as inconclusive are left out. Entries that show only a call come without a potency. Calls of active or inactive are those of the source. The call rests on the fitted dose curve; in most records, active means well fitted inhibition curve with a large enough effect; inconclusive means small, poorly fitted or top-dose-only effect; inactive means flat fitted curve, though single readings scatter.
# What was measured:
# Assay in all cases: qHTS profiling for inhibitors of Plasmodium falciparum proliferation (AID 504749); further: nearly all actives have a fitted effect of over 60% in size
# Conditions in all cases: P. falciparum in erythrocytes, SYBR Green DNA, 72 h; series mostly up to 28.7 µM
# ATS95 = tested on: ATS95
# Method in brief: (§1)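 Quantitative HTS: compounds pinned into medium, infected erythrocytes added (0.3% parasitemia, 2.5% hematocrit), 72 h culture at 37 C under 5% CO2. Saponin/Triton lysis with SYBR Green I, overnight RT, then fluorescence read.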
# C2A = tested on: C2A
# Method in brief: as §1
# CP185 = tested on: CP185
# Method in brief: as §1
# CP191 = tested on: CP191
# Method in brief: as §1
# CP192 = tested on: CP192
# Method in brief: as §1
# CP194 = tested on: CP194
# Method in brief: as §1
# CP201 = tested on: CP201
# Method in brief: as §1
# CP211 = tested on: CP211
# Method in brief: as §1
# CP215 = tested on: CP215
# Method in brief: as §1
# CP217 = tested on: CP217
# Method in brief: as §1
# CP237 = tested on: CP237
# Method in brief: as §1
# CP238 = tested on: CP238
# Method in brief: as §1
# CP247 = tested on: CP247
# Method in brief: as §1
# CP250 = tested on: CP250
# Method in brief: as §1
# CP252 = tested on: CP252
# Method in brief: as §1
# CP256 = tested on: CP256
# Method in brief: as §1
# CP260 = tested on: CP260
# Method in brief: as §1
# CP262 = tested on: CP262
# Method in brief: as §1
# CP265 = tested on: CP265
# Method in brief: as §1
# CP203 = tested on: CP203
# Method in brief: as §1
# Potency means the concentration at half of the fitted maximal effect.
Compound,Potency (ATS95),Potency (C2A),Potency (CP185),Potency (CP191),Potency (CP192),Potency (CP194),Potency (CP201),Potency (CP211),Potency (CP215),Potency (CP217),Potency (CP237),Potency (CP238),Potency (CP247),Potency (CP250),Potency (CP252),Potency (CP256),Potency (CP260),Potency (CP262),Potency (CP265),Potency (CP203)
CC1(C)CCC(C)(C)c2cc(NC(=O)c3ccc(C(=O)O)cc3)ccc21,inactive,inactive,inactive,inactive,inactive,inactive,inactive,inactive,inactive,inactive,inactive,inactive,inactive,inactive,inactive,inactive,inactive,inactive,inactive,–
CN1C(C(=O)Nc2ccccn2)=C(O)c2sccc2S1(=O)=O,inactive,inactive,inactive,inactive,inactive,inactive,inactive,inactive,inactive,inactive,inactive,inactive,inactive,inactive,inactive,inactive,inactive,inactive,inactive,inactive
CCN(CCO)CCCC(C)Nc1ccnc2cc(Cl)ccc12 (stereo not drawn),inactive,inactive,inactive,inactive,inactive,inactive,inactive,inactive,inactive,inactive,inactive,inactive,inactive,inactive,inactive,inactive,inactive,inactive,inactive,inactive
Nc1cc(C(Cl)=C(Cl)Cl)c(S(N)(=O)=O)cc1S(N)(=O)=O,inactive,inactive,inactive,inactive,inactive,inactive,inactive,inactive,inactive,inactive,inactive,inactive,inactive,inactive,inactive,inactive,inactive,inactive,inactive,–
O=C(NC(Cc1cc(=O)[nH]c2ccccc12)C(=O)O)c1ccc(Cl)cc1 (stereo not drawn),inactive,inactive,inactive,inactive,inactive,inactive,inactive,inactive,inactive,inactive,inactive,inactive,inactive,inactive,inactive,inactive,inactive,inactive,inactive,inactive
Cc1cccc(C)c1OCC(=O)N[C@@H](Cc1ccccc1)[C@@H](O)C[C@H](Cc1ccccc1)NC(=O)[C@H](C(C)C)N1CCCNC1=O,3.98 µM (active),11.2 µM (active),10 µM (active),5.62 µM (active),6.75 µM (active),7.57 µM (active),10.7 µM (active),7.57 µM (active),6.01 µM (active),3.98 µM (active),2.82 µM (active),5.01 µM (active),7.08 µM (active),7.08 µM (active),4.47 µM (active),11.2 µM (active),3.98 µM (active),9.53 µM (active),5.01 µM (active),6.01 µM (active)
O=C(O)CCNC(=O)c1ccc(N=Nc2ccc(O)c(C(=O)O)c2)cc1,inactive,inactive,inactive,inactive,inactive,inactive,inactive,inactive,inactive,inactive,inactive,inactive,inactive,inactive,inactive,inactive,inactive,inactive,inactive,inactive
O=C(O)c1cccnc1Nc1cccc(C(F)(F)F)c1,inactive,inactive,inactive,inactive,inactive,inactive,inactive,inactive,inactive,inactive,inactive,inactive,inactive,inactive,inactive,inactive,inactive,inactive,inactive,inactive
O=C(O)c1cccc(-c2noc(-c3ccccc3F)n2)c1,inactive,inactive,inactive,inactive,inactive,inactive,inactive,inactive,inactive,inactive,inactive,inactive,inactive,inactive,inactive,inactive,inactive,inactive,inactive,inactive
CC(C)[C@H](N)C(=O)OCCOCn1cnc2c(=O)[nH]c(N)nc21,inactive,inactive,inactive,inactive,inactive,inactive,inactive,inactive,inactive,inactive,inactive,inactive,inactive,inactive,inactive,inactive,inactive,inactive,inactive,inactive
Nc1ccn([C@@H]2O[C@H](CO)[C@@H](O)C2O)c(=O)n1 (stereo partly drawn),inactive,inactive,inactive,inactive,inactive,inactive,inactive,inactive,inactive,inactive,inactive,inactive,inactive,inactive,inactive,inactive,inactive,inactive,inactive,inactive
Cc1cc2cc3c(C)cc(=O)oc3c(C)c2o1,inactive,inactive,inactive,inactive,inactive,inactive,inactive,inactive,inactive,inactive,inactive,inactive,inactive,inactive,inactive,inactive,inactive,inactive,inactive,–
COc1ccc(C2(C#N)CCC(C(=O)O)CC2)cc1OC1CCCC1 (stereo not drawn),inactive,inactive,inactive,inactive,inactive,inactive,inactive,inactive,inactive,inactive,inactive,inactive,inactive,inactive,inactive,inactive,inactive,inactive,inactive,–
CCCOc1ccc2nc(NC(=O)OC)[nH]c2c1,inactive,inactive,inactive,inactive,inactive,inactive,inactive,inactive,inactive,inactive,inactive,inactive,inactive,inactive,inactive,inactive,inactive,inactive,inactive,inactive
CN(C)c1ccc2nc3ccc(=[N+](C)C)cc-3sc2c1,0.0708 µM (active),0.141 µM (active),0.0891 µM (active),0.0794 µM (active),0.0675 µM (active),0.0757 µM (active),0.0675 µM (active),0.0601 µM (active),0.12 µM (active),0.0891 µM (active),0.0126 µM (active),0.1 µM (active),0.141 µM (active),0.141 µM (active),0.0891 µM (active),0.0631 µM (active),0.0251 µM (active),0.019 µM (active),0.0891 µM (active),0.0338 µM (active)
CCOc1cc(CC(=O)N[C@@H](CC(C)C)c2ccccc2N2CCCCC2)ccc1C(=O)O,inactive,inactive,inactive,inactive,inactive,inactive,inactive,inactive,inactive,inactive,inactive,inactive,inactive,inactive,inactive,inactive,inactive,inactive,inactive,–
CC(S)C(=O)NCC(=O)O (stereo not drawn),inactive,inactive,inactive,inactive,inactive,inactive,inactive,inactive,inactive,inactive,inactive,inactive,inactive,inactive,inactive,inactive,inactive,inactive,inactive,inactive
Cc1ncc([N+](=O)[O-])n1CC(C)O (stereo not drawn),inactive,inactive,inactive,inactive,inactive,inactive,inactive,inactive,inactive,inactive,inactive,inactive,inactive,inactive,inactive,inactive,–,inactive,inactive,inactive
C=CCc1cc(OC)c(O)c(C(=O)NCCO)c1,inactive,inactive,inactive,inactive,inactive,inactive,inactive,inactive,inactive,inactive,inactive,inactive,inactive,inactive,inactive,inactive,inactive,inactive,inactive,inactive
O=C1c2ccccc2-c2n[nH]c3cccc1c23,inactive,inactive,inactive,inactive,inactive,inactive,inactive,inactive,–,inactive,inactive,inactive,inactive,inactive,inactive,inactive,inactive,inactive,inactive,inactive
CCOC(=O)c1c(C)n(C)c2ccc(O)cc12,inactive,inactive,inactive,inactive,inactive,inactive,inactive,–,inactive,inactive,inactive,inactive,inactive,inactive,inactive,inactive,inactive,inactive,inactive,inactive
O=C(O)c1cc(=O)c2c(OCC(O)COc3cccc4oc(C(=O)O)cc(=O)c34)cccc2o1,inactive,inactive,inactive,inactive,inactive,inactive,inactive,inactive,inactive,inactive,inactive,inactive,inactive,inactive,inactive,inactive,inactive,inactive,inactive,inactive
N=C(N=C(N)N)N1CCOCC1,inactive,inactive,inactive,inactive,inactive,inactive,inactive,inactive,inactive,inactive,inactive,inactive,inactive,inactive,inactive,inactive,inactive,inactive,inactive,–
O=C(NCCO[N+](=O)[O-])c1cccnc1,inactive,inactive,inactive,inactive,inactive,inactive,inactive,inactive,inactive,inactive,inactive,inactive,inactive,inactive,inactive,inactive,inactive,inactive,inactive,inactive
C[Se]CCC(N)C(=O)O (stereo not drawn),inactive,inactive,inactive,inactive,inactive,inactive,inactive,inactive,–,inactive,inactive,inactive,inactive,inactive,inactive,–,inactive,inactive,inactive,inactive
O=c1oc2cc(O)ccc2s1,inactive,inactive,inactive,inactive,inactive,inactive,inactive,inactive,inactive,inactive,inactive,inactive,inactive,–,inactive,inactive,inactive,inactive,inactive,inactive
C[C@]12CCC(=O)C=C1CC[C@@H]1[C@H]2[C@@H](O)C[C@@]2(C)[C@H]1CC[C@]2(O)C(=O)CO,inactive,inactive,inactive,inactive,inactive,inactive,inactive,inactive,inactive,inactive,inactive,inactive,inactive,inactive,inactive,inactive,inactive,inactive,inactive,inactive
